The record followed here is PubChem BioAssay AID463173 (ICCB-Longwood Screening Facility, Harvard Medical School, 2010).

Molecules are shown by their SMILES. The whole screen tested about 52,000 compounds, of which about 4,300 (8.3%) were called active. Rule as the data show it: active = survival mostly below about 52% (no sharp cut-off); inactive = mostly above about 56%. The entries come from a sample that favours actives as a whole.

In the assay the test system is DeltatarO mutant. Put plainly: S. aureus survival, RN4220 and DeltatarO strains – OD600, teichoic acid synthesis inhibitors, primary screen (AID 463173). Conditions: S. aureus RN4220 wild type/DeltatarO growth, OD600, 18 h, active compounds read low, screened at 18.75 µg/mL (by protocol).
As to `COc1cccc(-c2nnc(SCC(=O)N3CCc4ccccc43)o2)c1`, the survival was 70% (inactive).

For the molecule `Cc1nc2nc(NCc3ccc(Cl)cc3)[nH]n2c(=O)c1Cc1ccccc1`, the survival is 40% (active).

Consider `CCNC(=O)Cc1ccc(NC(=O)N2CCCCc3ccccc32)cc1`, for which the survival is 74% (inactive).

For `FC(F)(F)c1cc(-c2ccccc2)nc2cc(-c3ccccc3)nn12`, the survival is 59% (inactive).

As to `COc1ccc(C2=C(C(C)=O)Sc3nnc(-c4ccccc4)n3N2C(C)=O)cc1`, the survival was 87% (inactive).

Turning to `CCC(=O)Oc1cc(C(C)(C)C)cc2cc(-c3nc(-c4ccc(OC)cc4OC)no3)c(=O)oc12`, the survival is 89% (inactive).

Take `CC(C)Oc1ccc(CNC(=O)c2cc3cccc4c3n2CC(C)S4)cc1` (stereo not drawn): the survival is 91% (inactive).

For `COc1ccccc1N1CCN(c2cc(C)nc3c(-c4ccc(Cl)cc4)c(C)nn23)CC1`, the survival is 87% (inactive).

`COc1ccc(-c2noc(CNS(=O)(=O)c3ccc(Br)cc3)n2)cc1OC`: the survival is 70% (inactive).

As for `Cc1ccc2c(=O)cc(C(=O)Nc3ccc(S(=O)(=O)Nc4nc(C)cc(C)n4)cc3)oc2c1`, the survival was 78% (inactive).

As to `COc1ccccc1-c1cc(C(=O)N2CCCCC2C)no1` (stereo not drawn), the survival is 11% (active).

As to `COCCCNC(=O)C1CCN(Cc2nc(-c3ccc(OC)c(OC)c3)oc2C)CC1`, the survival was 88% (inactive).

For the molecule `O=S(=O)(Nc1ccc(F)cc1F)c1ccc(Br)s1`, the survival was 22% (active).

Take `Cc1ccc(NC(=O)c2c(C)nc3sc(C(=O)Nc4ccc(F)cc4)c(N)c3c2-c2ccc(C)o2)c(C)c1`: the survival was 60% (inactive).

Turning to `COc1ccc(-c2noc(CN(C(=O)COc3cc(C)c(Br)c(C)c3)C(C)C)n2)cc1`, the survival is 31% (active).

For `CCOc1ccccc1N(C)C(=O)c1c2c(nc3ccccc13)C(=O)N(C1CCCCC1)C2`, the survival was 92% (inactive).

Regarding `Cc1cc2cc(CN(CC3COCCO3)S(=O)(=O)c3ccc(F)cc3)c(=O)[nH]c2cc1C` (stereo not drawn), the survival was 103% (inactive).

Consider `CCCN1CCN(CCCNC(=O)c2ccc3c(c2)sc2nc(-c4ccc(OC)cc4)cn23)CC1`, for which the survival is 73% (inactive).

In the case of `Cc1nc2nc(NC(=O)c3ccc(C(C)(C)C)cc3)[nH]n2c(=O)c1Cl`, the survival is 98% (inactive).

For `Cc1ccc(CNC(=O)CN2CCN(Cc3ccc(F)cc3)C2=O)cc1`, the survival was 95% (inactive).

Consider `CCOC(=O)Cn1c(=O)n(-c2ccccc2OC)c2nc(-c3ccc(C(C)C)cc3)nc(C(N)=O)c21`, for which the survival is 86% (inactive).

For `CCCN(C(=O)c1cc2c(=O)oc3ccccc3c2s1)c1ccc(CC)cc1`, the survival is 31% (active).

Regarding `O=C(NC1CCCC1)c1ccc2c(=O)n(Cc3ccccc3)c(SCc3ccccc3F)nc2c1`, the survival is 0% (active).

On to `CCOc1ccccc1C(=O)Nc1ccc(S(=O)(=O)Nc2ncccn2)cc1`, for which the survival was 76% (inactive).

Consider `O=C(NCCc1ccc(F)cc1)C(=O)NCC(c1ccc2c(c1)OCO2)N1CCOCC1` (stereo not drawn), for which the survival was 74% (inactive).

Regarding `COC(=O)c1cc(S(=O)(=O)N2CCN(c3cc(Cl)ccc3C)CC2)c[nH]1`, the survival was 12% (active).

On to `Cc1cc2oc(C(=O)N(Cc3ccc(Cl)cc3)Cc3ccco3)c(C)c2cc1Cl`, for which the survival is 64% (inactive).

As for `Cc1c(-c2nsc(NC(=O)c3ccc(Cl)cc3)n2)nnn1-c1ccc(C(C)C)cc1`, the survival was 66% (inactive).

For the molecule `Cc1cc2ccccc2n1-c1ccc(C(=O)N2CCC(C(=O)NCc3ccc(F)cc3)CC2)s1`, the survival was 6% (active).

In the case of `Cc1cccc(NC(=O)C(Cc2ccccc2)n2cccc2)c1C` (stereo not drawn), the survival is 75% (inactive).

With `O=C1CCC(=O)N1c1ccccc1`, the survival is 98% (inactive).

`Cc1cc(-c2ccccc2)nc2cc(C(=O)Nc3ccc(Cl)c(Cl)c3)nn12`: the survival is 52% (inactive).

As for `Cc1ccc(-c2nc3ccccn3c2Nc2ccc3c(c2)OCCO3)s1`, the survival is 79% (inactive).

Regarding `CCOc1ccc(C(=O)c2cn(CC(=O)Nc3ccc(F)c(F)c3)c3cc4c(cc3c2=O)OCCO4)cc1`, the survival was 130% (inactive).

With `CN(C)S(=O)(=O)N1CCC(n2c(C(F)(F)F)nc3cccnc32)CC1`, the survival was 94% (inactive).

As for `CC(=O)c1cccc(NC(=O)CSc2nc3c(=O)n(C)c(=O)n(C)c3n2C)c1`, the survival was 79% (inactive).

As for `Cc1ccc(S(=O)(=O)c2nc(-c3ccc(Cl)cc3)oc2N2CCCCCC2)cc1`, the survival is 36% (active).

With `CCOC(=O)c1ccc(N2C(=O)c3[nH]nc(-c4ccc(C)cc4)c3C2c2ccc(O)c(OCC)c2)cc1` (stereo not drawn), the survival was 87% (inactive).

`COc1ccc(N(C(=O)c2ccc(OC)c(OC)c2)S(=O)(=O)c2ccc(Cl)cc2)cc1`: the survival is 80% (inactive).

As to `CCc1cccc(NC(=O)c2ccc3c(=O)n4nc(Nc5ccccc5OC)sc4nc3c2)c1`, the survival was 74% (inactive).

As for `COc1cccc(NC(=O)c2cnc(SCC(=O)N3CCOCC3)n(C)c2=O)c1`, the survival is 120% (inactive).

As to `O=C(NCCc1ccccc1)c1cc(-c2ccc(Cl)c(Cl)c2)on1`, the survival is 57% (inactive).

Turning to `Cc1cccc(C(=O)n2nc(-c3ccco3)nc2NCc2ccccc2)c1`, the survival was 63% (inactive).

With `CCC1CCCCN1CCCNC(=O)c1cc2c(Cl)nc3ccc(C)cc3c2s1` (stereo not drawn), the survival was 67% (inactive).

In the case of `CCN(C(=O)c1cn(CC)c(=O)c2cc(OC)c(OC)cc12)c1ccc(C)c(C)c1`, the survival is 169% (inactive).

With `CCc1cccc(C)c1NC(=O)C1CCN(c2nn3c(=O)cc(C)nc3s2)CC1`, the survival was 119% (inactive).

Turning to `COc1cccc(NC(=O)CSc2nc3c([nH]c4ccccc43)c(=O)n2-c2ccccc2)c1`, the survival is 76% (inactive).

For the molecule `CCOc1ccccc1NC(=O)c1cc(=O)c2ccc(C)cc2o1`, the survival was 44% (active).

On to `NC(=O)c1nc(-c2ccc(F)c(F)c2)nc2c1[nH]c(=O)n2-c1cccc(Cl)c1`, for which the survival was 86% (inactive).

Turning to `CC1=C(C(=O)OC2CCCCCC2)C(c2c(F)cccc2Cl)CC(=O)N1` (stereo not drawn), the survival is 57% (inactive).

For `Cc1nn2c(C)c(C(=O)N3CCN(c4ccccc4F)CC3)cnc2c1-c1ccc(F)cc1`, the survival was 88% (inactive).

For the molecule `O=C(Nc1ccc(Br)cc1)Nc1nc2c(s1)CCCCCC2`, the survival was 83% (inactive).

For the molecule `CC(C)c1ccc(NC(=O)CSC2=Nc3ccccc3C3=NC(CCC(=O)NC4CCCCC4)C(=O)N23)cc1` (stereo not drawn), the survival was 88% (inactive).

As for `CCC(=O)Nc1ccc(-c2nc3ccc(NC(=O)CC)cc3[nH]2)cc1`, the survival was 66% (inactive).

Regarding `O=S(=O)(c1ccc(Cl)cc1)c1nc(-c2cccs2)oc1N1CCCCC1`, the survival is 45% (active).

For the molecule `CCc1ccc(-c2[nH]nc3nc(-c4ccc(OC)cc4)cc(C(=O)NCCc4ccc(OC)c(OC)c4)c23)cc1`, the survival is 81% (inactive).

Turning to `CCOC(=O)c1c(C)[nH]c(C)c1S(=O)(=O)N(C)CC(=O)Nc1cc(Cl)ccc1OC`, the survival is 117% (inactive).

In the case of `CCC(=O)N1CCc2cc(Br)cc(S(=O)(=O)CCC(=O)NCCc3ccccc3)c21`, the survival was 91% (inactive).

For the molecule `O=C(c1cccs1)N1CCCc2cc(NS(=O)(=O)c3cc(F)ccc3F)ccc21`, the survival was 73% (inactive).

In the case of `CCCNC(=O)c1cnc2sc(N3CCCCCC3)nn2c1=O`, the survival was 78% (inactive).

Consider `Cc1ccccc1CSc1nnc2[nH]c(=O)cc(C)n12`, for which the survival was 84% (inactive).

With `CCOc1ccccc1CNC(=O)CSc1nnc(C)c2c(C)n(-c3ccccc3)nc12`, the survival is 83% (inactive).

For the molecule `Cn1c(=O)n(Cc2ccccc2Cl)c(=O)c2c1nc1n2CCN1c1ccccc1`, the survival was 73% (inactive).

As for `N#CSc1ccc2nc(N)sc2c1`, the survival is 66% (inactive).

On to `COc1cc2c(-c3ccccc3Cl)nc3c(c(C)nn3-c3ccccc3)c2cc1OC`, for which the survival is 57% (inactive).

Turning to `CCn1c(=O)cc(SCC(=O)NCCc2cc(OC)ccc2OC)c2ccccc21`, the survival was 61% (inactive).

For `COc1ccc(NC(=O)CCCc2nc(-c3ccco3)no2)c(OC)c1`, the survival was 107% (inactive).

For the molecule `Cc1ccc(-n2nc3c(=O)n(CCCC(=O)NCCc4ccccc4Cl)nc(C)c3c2C)cc1`, the survival was 91% (inactive).

Regarding `COc1ccc(-c2cc3ccc(O)c(CN4CCC(C)CC4)c3oc2=O)cc1OC`, the survival was 52% (active).

With `O=C(Cc1ccc(F)cc1)NCCc1csc(-c2cccc(F)c2)n1`, the survival was 88% (inactive).

For `CCCCSc1nc(O)c(CCC(C)C)c(=O)[nH]1`, the survival was 60% (inactive).

With `COc1ccc(NC(=O)CCc2nnc3n(C)c(=O)c4sccc4n23)cc1Cl`, the survival is 78% (inactive).

For the molecule `Cc1ccc(NS(=O)(=O)c2ccc3c(c2)CCN3C(=O)C2CC2)c(C)c1`, the survival is 58% (inactive).

With `Cc1ccc(CN2CCN(C3CCN(S(=O)(=O)N(C)C)CC3)C(=O)C2=O)cc1`, the survival is 82% (inactive).

With `CC(=O)Nc1cccc(-c2nnc(SCC(=O)c3ccc([N+](=O)[O-])cc3)o2)c1`, the survival is 130% (inactive).

Turning to `COc1ccc(N2CCN(CNC(=O)c3ccccc3)CC2)cc1`, the survival is 95% (inactive).

On to `O=C(NCCc1ccccc1)C(=O)Nc1cccc(Br)c1`, for which the survival was 68% (inactive).

In the case of `Cc1cccc(OCCCSc2nc(-c3ccc(C(C)(C)C)cc3)nc3cc(=O)[nH]n23)c1C`, the survival is 102% (inactive).

`CCc1ccc(Cn2c(CNS(=O)(=O)c3ccc(C)c(C)c3)nc3cccnc32)cc1`: the survival is 81% (inactive).

`COc1ccc(-c2cc(C(F)(F)F)nc(NCc3ccc(Cl)cc3)n2)cc1`: the survival was 3% (active).

In the case of `COc1cccc(C(=O)N(Cc2cccc(Cl)c2)Cc2ccco2)c1`, the survival was 68% (inactive).

In the case of `COc1ccccc1CNC(=O)Cn1nc(C)c2nn(-c3ccc(Cl)cc3)c(C)c2c1=O`, the survival is 63% (inactive).

For the molecule `CCc1cccc(C)c1NC(=O)CN1C(=O)c2c(c3ccccc3n2C)C1c1ccc(OC)cc1` (stereo not drawn), the survival was 83% (inactive).

Take `O=C(/C=C/c1ccccc1)Nc1ccc2c(c1)OCCO2`: the survival is 76% (inactive).

Consider `CCCCCn1c(NCc2ccc(OC)cc2)nc2ccccc21`, for which the survival is 33% (active).

On to `CCN(C(=O)CCc1nc(-c2ccc(C)cc2)no1)c1cccc(Cl)c1`, for which the survival was -5% (active).

As to `CCOC(=O)c1c(C)[nH]c(C)c1S(=O)(=O)N(C)CC(=O)N1CCN(c2cccc(C)c2C)CC1`, the survival is 84% (inactive).

Consider `COc1ccccc1-c1cc(C(F)(F)F)nc(S(=O)(=O)CCCC(=O)Nc2cc(Br)ccc2O)n1`, for which the survival is 45% (active).
